In PubChem BioAssay (NCI):
The panel holds about 79,000 compounds, 15% with a hit somewhere; the sample as a whole holds those more often. Calls of active or inactive are those of the source. Rule as the data show it: active = growth inhibition above about 70%; inactive = the rest.

What was measured:
[1] = NCI Yeast Anticancer Drug Screen. Data for the rad52 strain (AID 147);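 also: 0% = growth of vehicle-treated control cultures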; conditions: S. cerevisiae rad52 mutant growth inhibition, hits give high values
How it was run: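 Vehicle-treated cultures served as the reference for growth inhibition of compound-exposed yeast bearing a DNA repair mutation.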

[2] = NCI Yeast Anticancer Drug Screen. Data for the wt1 strain (AID 149);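 also: 0% = growth of vehicle-treated wt1 cultures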; conditions: S. cerevisiae wt1 strain (SPY 50644) growth inhibition, hits give high values
How it was run: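 Compounds are added to wt1 yeast cultures. Growth is then measured. Inhibition is expressed relative to vehicle-treated controls.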

[3] = NCI Yeast Anticancer Drug Screen. Data for the rad50EPP+ strain (AID 151);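 also: 0% = growth of vehicle-treated control cultures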; conditions: S. cerevisiae rad50 mutant strain, hits give high values
How it was run: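 In this screen, rad50EPP+ yeast were exposed to compounds. Growth inhibition was scored against vehicle-treated controls.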

[4] = NCI Yeast Anticancer Drug Screen. Data for the mgt1 strain (AID 153); conditions: S. cerevisiae mgt1 mutant growth inhibition, hits give high values
How it was run: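 mgt1 strain exposed; growth vs vehicle control recorded as inhibition.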

[5] = NCI Yeast Anticancer Drug Screen. Data for the rad50 strain (AID 155);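 also: 0% = growth of vehicle-only cultures of the same strain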; conditions: S. cerevisiae rad50 strain growth inhibition, hits give high values
How it was run: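 Inhibition values express reduced yeast growth in compound-treated cultures relative to vehicle-treated controls.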

[6] = NCI Yeast Anticancer Drug Screen. Data for the mec2-1 strain (AID 157); conditions: S. cerevisiae mec2-1 strain, hits give high values
How it was run: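 Vehicle-treated cultures served as reference for growth inhibition of compound-exposed mec2-1 yeast.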

[7] = NCI Yeast Anticancer Drug Screen. Data for the rad14 strain (AID 159);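 also: 0% = growth of vehicle-treated control cultures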; conditions: S. cerevisiae rad14 strain growth inhibition, hits give high values
How it was run: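 A mutant yeast strain defective in DNA damage repair is treated with compound; inhibition of its growth is scored against untreated, vehicle-exposed cultures.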

[8] = NCI Yeast Anticancer Drug Screen. Data for the sgs1 mgt1 strain (AID 161);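 also: 0% = growth of cultures given vehicle only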; conditions: S. cerevisiae sgs1 mgt1 strain, hits give high values
How it was run: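 Test agents were incubated with a DNA-repair-mutant yeast strain. Growth was then read and compared against vehicle-treated controls.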

[9] = NCI Yeast Anticancer Drug Screen. Data for the CLN2oe strain (AID 163);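 also: 0% = growth of vehicle-only control cultures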; conditions: S. cerevisiae CLN2oe strain, hits give high values
How it was run: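 Inhibition relative to vehicle-treated yeast is reported. Cells: strain with genetic alteration in cell-cycle control, grown with compound.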

[10] = NCI Yeast Anticancer Drug Screen. Data for the cln2 rad14 strain (AID 165);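 also: 0% = growth equal to vehicle treated cultures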; conditions: S. cerevisiae cln2 rad14 strain, hits give high values
How it was run: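 Each compound was tested on cln2 rad14 yeast. Inhibition of growth was calculated against vehicle-exposed controls.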

[11] = NCI Yeast Anticancer Drug Screen. Data for the bub3 strain (AID 167); conditions: S. cerevisiae bub3 mutant strain, hits give high values
How it was run: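 Steps: expose the mutant yeast strain to compound; grow alongside vehicle-treated cultures; measure growth; express inhibition against the vehicle cultures.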

[12] = NCI Yeast Anticancer Drug Screen. Data for the wt2 strain (AID 169);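 also: 0% = growth of vehicle-treated yeast cultures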; conditions: S. cerevisiae wt2 strain growth inhibition, hits give high values
How it was run: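 Inhibition of yeast growth was determined after compound treatment, normalised to controls receiving only vehicle.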

[13] = NCI Yeast Anticancer Drug Screen. Data for the mlh1 strain (AID 171);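 also: 0% = growth of vehicle-treated control cultures of the same strain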; conditions: S. cerevisiae mlh1 strain growth inhibition, hits give high values
How it was run: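 Vehicle-normalised growth inhibition of a repair- or checkpoint-altered yeast strain following compound treatment.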

[14] = NCI Yeast Anticancer Drug Screen. Data for the sgs1 strain (AID 173);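 also: 0% = growth of vehicle-only control cultures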; conditions: S. cerevisiae sgs1 mutant, hits give high values
How it was run: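 Screen format: yeast with repair or checkpoint alterations, compound exposure, growth read relative to vehicle.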

[15] = NCI Yeast Anticancer Drug Screen. Data for the mlh1 rad18 strain (AID 175); conditions: S. cerevisiae mlh1 rad18 strain growth inhibition, hits give high values
How it was run: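 Vehicle-treated cultures served as the reference for growth inhibition in a yeast strain carrying DNA damage repair alterations exposed to each compound.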

[16] = at 5.0 µM (retest, dose inferred, filed as 0.5)
[17] = at 50.0 µM (retest, dose inferred, filed as 5.0)

Measured: growth inhibition

CC12CCC(CC(=O)/C1=C(/Br)I)C2(C)C (stereo unspecified)
inactive: [1]; at 1.2 µM 2% | [1]; at 3.7 µM 3% | [1]; at 11.0 µM 5% | [1]; at 33.0 µM 13% | [1]; at 100.0 µM 3% | [2]; at 1.2 µM -3% | [2]; at 3.7 µM -2% | [2]; at 11.0 µM -1% | [2]; at 33.0 µM -6% | [2]; at 100.0 µM -1% | [3]; at 1.2 µM 1% | [3]; at 3.7 µM 5% | [3]; at 11.0 µM 7% | [3]; at 33.0 µM 12% | [3]; at 100.0 µM 3% | [4]; at 1.2 µM -1% | [4]; at 3.7 µM -2% | [4]; at 11.0 µM 6% | [4]; at 33.0 µM -13% | [4]; at 100.0 µM 0% | [5]; at 1.2 µM 1% | [5]; at 3.7 µM -3% | [5]; [16] 1% | [5]; at 11.0 µM -18% | [5]; at 33.0 µM 14% | [5]; at 100.0 µM 5% | [6]; at 1.2 µM 0% | [6]; at 3.7 µM -2% | [6]; [16] -19% | [6]; at 11.0 µM -5% | [6]; at 33.0 µM 5% | [6]; at 100.0 µM -3% | [7]; at 1.2 µM 1% | [7]; at 3.7 µM 1% | [7]; at 11.0 µM 2% | [7]; at 33.0 µM 3% | [7]; at 100.0 µM 2% | [8]; [16] -9% | [9]; at 1.2 µM -1% | [9]; at 3.7 µM 4% | [9]; at 11.0 µM 2% | [9]; at 33.0 µM 0% | [9]; at 100.0 µM 6% | [10]; [16] 40% | [10]; [17] 68% | [10]; at 50.0 µM 63% | [11]; at 1.2 µM 5% | [11]; at 3.7 µM 11% | [11]; [16] -11% | [11]; at 11.0 µM 18% | [11]; at 33.0 µM 24% | [11]; at 100.0 µM 10% | [12]; at 1.2 µM -2% | [12]; at 3.7 µM -1% | [12]; at 11.0 µM 1% | [12]; at 33.0 µM 3% | [12]; at 100.0 µM 0% | [13]; at 1.2 µM 2% | [13]; at 3.7 µM -3% | [13]; at 11.0 µM 3% | [13]; at 33.0 µM 3% | [13]; at 100.0 µM -1% | [14]; at 1.2 µM -2% | [14]; at 3.7 µM -1% | [14]; at 11.0 µM 1% | [14]; at 33.0 µM 21% | [14]; at 100.0 µM 1% | [15]; [16] -18%
active: [5]; [17] 80% | [5]; at 50.0 µM 81% | [6]; [17] 95% | [6]; at 50.0 µM 90.4% | [8]; [17] 93% | [8]; at 50.0 µM 84.3% | [11]; [17] 94% | [11]; at 50.0 µM 78.3% | [15]; [17] 96% | [15]; at 50.0 µM 83.2%

CN(C)CCCn1c2c3ccccc3ccc2c2oc(=O)c3ccccc3c21
active: [1]; at 11.0 µM 86% | [1]; at 33.0 µM 97% | [1]; at 100.0 µM 98% | [2]; at 33.0 µM 84% | [2]; at 100.0 µM 97% | [3]; at 11.0 µM 95% | [3]; at 33.0 µM 98% | [3]; at 100.0 µM 98% | [4]; at 33.0 µM 92% | [4]; at 100.0 µM 98% | [5]; at 11.0 µM 91% | [5]; at 33.0 µM 97% | [5]; [17] 98% | [5]; at 50.0 µM 99% | [5]; at 100.0 µM 98% | [6]; at 33.0 µM 88% | [6]; [17] 98% | [6]; at 50.0 µM 98.8% | [6]; at 100.0 µM 96% | [7]; at 33.0 µM 83% | [7]; at 100.0 µM 98% | [8]; [17] 75% | [8]; at 50.0 µM 98.7% | [9]; at 33.0 µM 86% | [9]; at 100.0 µM 97% | [10]; [17] 97% | [10]; at 50.0 µM 98.4% | [11]; at 33.0 µM 87% | [11]; [17] 98% | [11]; at 50.0 µM 99.2% | [11]; at 100.0 µM 98% | [12]; at 33.0 µM 93% | [12]; at 100.0 µM 97% | [13]; at 33.0 µM 90% | [13]; at 100.0 µM 98% | [14]; at 33.0 µM 85% | [14]; at 100.0 µM 96% | [15]; [17] 98% | [15]; at 50.0 µM 99.2%
inactive: [1]; at 1.2 µM 3% | [1]; at 3.7 µM 33% | [2]; at 1.2 µM -10% | [2]; at 3.7 µM -7% | [2]; at 11.0 µM 26% | [3]; at 1.2 µM 13% | [3]; at 3.7 µM 58% | [4]; at 1.2 µM 13% | [4]; at 3.7 µM 33% | [4]; at 11.0 µM 53% | [5]; at 1.2 µM 0% | [5]; at 3.7 µM 45% | [5]; [16] 22% | [6]; at 1.2 µM 0% | [6]; at 3.7 µM 28% | [6]; [16] 21% | [6]; at 11.0 µM 48% | [7]; at 1.2 µM -6% | [7]; at 3.7 µM 10% | [7]; at 11.0 µM 30% | [8]; [16] -9% | [9]; at 1.2 µM 3% | [9]; at 3.7 µM 14% | [9]; at 11.0 µM 44% | [10]; [16] -17% | [11]; at 1.2 µM 20% | [11]; at 3.7 µM 11% | [11]; [16] 12% | [11]; at 11.0 µM 23% | [12]; at 1.2 µM -22% | [12]; at 3.7 µM -9% | [12]; at 11.0 µM 50% | [13]; at 1.2 µM 22% | [13]; at 3.7 µM 30% | [13]; at 11.0 µM 53% | [14]; at 1.2 µM 0% | [14]; at 3.7 µM -2% | [14]; at 11.0 µM 34% | [15]; [16] -1%
